# Out of some 5,500 compounds screened, about 2,000 (36%) were called active. Not shown: some 18% with an inconclusive outcome. Cut-off read from the data, not from the text of the source: active = normalized growth mostly below about 0.91 (no sharp cut-off); inconclusive = no clear call, values can overlap the other calls; inactive = mostly above about 0.92. Some of the results follow.
# Assay: chemical genetic growth profiling, strain panel (AID 1159580);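 note: tested at 20 µM; growth read once vehicle control cultures reached saturation at 30 °C; 1 = growth at the plate median or of vehicle wells; lower values mean less growth of the strain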
# Conditions: growth OD
smiles,measurement,setting,value
CNc1ccc(C(=O)CC(O)CCC(C)C2OC(=O)CC(O)CC(=O)CC(O)CC(O)CC(O)CC(O)CC3(O)CC(O)C(C(=O)OC)C(CC(OC4OC(C)C(O)C(N)C4O)/C=C/C=C/C=C/C=C/C=C/C=C/C=C/C2C)O3)cc1 (stereo unspecified),normalized growth,"S. cerevisiae deletion strains, locus YAL013W, strain DEP1, stronger effect = lower value",0.0566 (active)
same,normalized growth,"S. cerevisiae deletion strains, locus YBR021W, strain FUR4, stronger effect = lower value",0.0931 (active)
same,normalized growth,"S. cerevisiae deletion strains, locus YBR229C, strain ROT2, stronger effect = lower value",0.0524 (active)
same,normalized growth,"S. cerevisiae deletion strains, locus YCL029C, strain bik1, stronger effect = lower value",0.0837 (active)
same,normalized growth,"S. cerevisiae deletion strains, locus YDL035C, strain GPR1, stronger effect = lower value",0.0535 (active)
same,normalized growth,"S. cerevisiae deletion strains, locus YDL074C, strain BRE1, stronger effect = lower value",0.0938 (active)
same,normalized growth,"S. cerevisiae deletion strains, locus YDL101C, strain DUN1, stronger effect = lower value",0.0651 (active)
same,normalized growth,"S. cerevisiae deletion strains, locus YDL134C, strain PPH21, stronger effect = lower value",0.0946 (active)
same,normalized growth,"S. cerevisiae deletion strains, locus YDL185W, strain tfp1, stronger effect = lower value",0.056 (active)
same,normalized growth,"S. cerevisiae deletion strains, locus YDL192W, strain arf1, stronger effect = lower value",0.0619 (active)
same,normalized growth,"S. cerevisiae deletion strains, locus YDR101C, strain arx1, stronger effect = lower value",0.0612 (active)
same,normalized growth,"S. cerevisiae deletion strains, locus YDR150W, strain NUM1, stronger effect = lower value",0.0603 (active)
same,normalized growth,"S. cerevisiae deletion strains, locus YDR162C, strain NBP2, stronger effect = lower value",0.0526 (active)
same,normalized growth,"S. cerevisiae deletion strains, locus YDR318W, strain mcm21, stronger effect = lower value",0.0791 (active)
same,normalized growth,"S. cerevisiae deletion strains, locus YDR388W, stronger effect = lower value",0.0583 (active)
same,normalized growth,"S. cerevisiae deletion strains, locus YDR502C, strain sam2, stronger effect = lower value",0.0726 (active)
same,normalized growth,"S. cerevisiae deletion strains, locus YEL061C, strain CIN8, stronger effect = lower value",0.133 (active)
same,normalized growth,"S. cerevisiae deletion strains, locus YER110C, stronger effect = lower value",0.11 (active)
same,normalized growth,"S. cerevisiae deletion strains, locus YER155C, strain BEM2, stronger effect = lower value",0.0648 (active)
same,normalized growth,"S. cerevisiae deletion strains, locus YER167W, strain BCK2, stronger effect = lower value",0.0539 (active)
same,normalized growth,"S. cerevisiae deletion strains, locus YGL078C, strain dbp3, stronger effect = lower value",0.0564 (active)
same,normalized growth,"S. cerevisiae deletion strains, locus YGL086W, strain mad1, stronger effect = lower value",0.0591 (active)
same,normalized growth,"S. cerevisiae deletion strains, locus YGL248W, strain PDE1, stronger effect = lower value",0.11 (active)
same,normalized growth,"S. cerevisiae deletion strains, locus YGR078C, strain PAC10, stronger effect = lower value",0.0538 (active)
same,normalized growth,"S. cerevisiae deletion strains, locus YGR135W, strain pre9, stronger effect = lower value",0.0705 (active)
same,normalized growth,"S. cerevisiae deletion strains, locus YGR229C, strain SMI1, stronger effect = lower value",0.0606 (active)
same,normalized growth,"S. cerevisiae deletion strains, locus YGR252W, strain gcn5, stronger effect = lower value",0.194 (active)
same,normalized growth,"S. cerevisiae deletion strains, locus YHR030C, strain SLT2, stronger effect = lower value",0.0491 (active)
same,normalized growth,"S. cerevisiae deletion strains, locus YHR079C, strain IRE1 (second series), stronger effect = lower value",0.0787 (active)
same,normalized growth,"S. cerevisiae deletion strains, locus YHR094C, strain hxt1, stronger effect = lower value",0.119 (active)
same,normalized growth,"S. cerevisiae deletion strains, locus YHR129C, strain ARP1, stronger effect = lower value",0.0557 (active)
same,normalized growth,"S. cerevisiae deletion strains, locus YHR200W, strain rpn10, stronger effect = lower value",0.0615 (active)
same,normalized growth,"S. cerevisiae deletion strains, locus YIL066C, strain RNR3, stronger effect = lower value",0.12 (active)
same,normalized growth,"S. cerevisiae deletion strains, locus YIL073C, strain SPO22, stronger effect = lower value",0.63 (active)
same,normalized growth,"S. cerevisiae deletion strains, locus YIL125W, strain kgd1, stronger effect = lower value",0.0582 (active)
same,normalized growth,"S. cerevisiae deletion strains, locus YIR030C, strain dcg1, stronger effect = lower value",0.0683 (active)
same,normalized growth,"S. cerevisiae deletion strains, locus YJL095W, strain BCK1, stronger effect = lower value",0.0555 (active)
same,normalized growth,"S. cerevisiae deletion strains, locus YJL134W, strain LCB3, stronger effect = lower value",0.0513 (active)
same,normalized growth,"S. cerevisiae deletion strains, locus YJL168C, strain set2, stronger effect = lower value",0.119 (active)
same,normalized growth,"S. cerevisiae deletion strains, locus YJL187C, strain SWE1 (second series), stronger effect = lower value",0.0564 (active)
same,normalized growth,"S. cerevisiae deletion strains, locus YJR043C, strain POL32, stronger effect = lower value",0.0719 (active)
same,normalized growth,"S. cerevisiae deletion strains, locus YJR075W, strain HOC1, stronger effect = lower value",0.0687 (active)
same,normalized growth,"S. cerevisiae deletion strains, locus YKL009W, strain mrt4, stronger effect = lower value",0.0698 (active)
same,normalized growth,"S. cerevisiae deletion strains, locus YKL068W, stronger effect = lower value",0.0536 (active)
same,normalized growth,"S. cerevisiae deletion strains, locus YKL085W, strain MDH1 (second series), stronger effect = lower value",0.0497 (active)
same,normalized growth,"S. cerevisiae deletion strains, locus YKL085W, strain MDH1, stronger effect = lower value",0.0497 (active)
same,normalized growth,"S. cerevisiae deletion strains, locus YKL190W, strain CNB1, stronger effect = lower value",0.0588 (active)
same,normalized growth,"S. cerevisiae deletion strains, locus YKR001C, strain vps1, stronger effect = lower value",0.0648 (active)
same,normalized growth,"S. cerevisiae deletion strains, locus YLR039C, strain RIC1, stronger effect = lower value",0.0872 (active)
same,normalized growth,"S. cerevisiae deletion strains, locus YLR058C, strain SHM2, stronger effect = lower value",0.0574 (active)
same,normalized growth,"S. cerevisiae deletion strains, locus YLR102C, strain apc9, stronger effect = lower value",0.0963 (active)
same,normalized growth,"S. cerevisiae deletion strains, locus YLR262C, strain YPT6, stronger effect = lower value",0.0942 (active)
same,normalized growth,"S. cerevisiae deletion strains, locus YLR268W, strain sec22, stronger effect = lower value",0.0696 (active)
same,normalized growth,"S. cerevisiae deletion strains, locus YLR330W, strain CHS5, stronger effect = lower value",0.0514 (active)
same,normalized growth,"S. cerevisiae deletion strains, locus YLR342W, strain FKS1 (second series), stronger effect = lower value",0.0823 (active)
same,normalized growth,"S. cerevisiae deletion strains, locus YLR371W, strain rom2, stronger effect = lower value",0.0741 (active)
same,normalized growth,"S. cerevisiae deletion strains, locus YLR418C, strain cdc73, stronger effect = lower value",0.0943 (active)
same,normalized growth,"S. cerevisiae deletion strains, locus YML016C, strain PPZ1, stronger effect = lower value",0.136 (active)
same,normalized growth,"S. cerevisiae deletion strains, locus YML032C, strain rad52, stronger effect = lower value",0.0764 (active)
same,normalized growth,"S. cerevisiae deletion strains, locus YML124C, strain tub3, stronger effect = lower value",0.0593 (active)
same,normalized growth,"S. cerevisiae deletion strains, locus YMR078C, strain ctf18, stronger effect = lower value",0.0766 (active)
same,normalized growth,"S. cerevisiae deletion strains, locus YMR223W, strain ubp8, stronger effect = lower value",0.0693 (active)
same,normalized growth,"S. cerevisiae deletion strains, locus YMR263W, strain SAP30, stronger effect = lower value",0.0638 (active)
same,normalized growth,"S. cerevisiae deletion strains, locus YMR307W, strain GAS1, stronger effect = lower value",0.109 (active)
same,normalized growth,"S. cerevisiae deletion strains, locus YNL067W, strain RPL9B, stronger effect = lower value",0.0557 (active)
same,normalized growth,"S. cerevisiae deletion strains, locus YNL128W, strain TEP1, stronger effect = lower value",0.0601 (active)
same,normalized growth,"S. cerevisiae deletion strains, locus YNL153C, strain GIM3, stronger effect = lower value",0.0467 (active)
same,normalized growth,"S. cerevisiae deletion strains, locus YNL233W, strain BNI4, stronger effect = lower value",0.0536 (active)
same,normalized growth,"S. cerevisiae deletion strains, locus YNL250W, strain rad50, stronger effect = lower value",0.0761 (active)
same,normalized growth,"S. cerevisiae deletion strains, locus YNL271C, strain bni1, stronger effect = lower value",0.0615 (active)
same,normalized growth,"S. cerevisiae deletion strains, locus YNL298W, strain CLA4, stronger effect = lower value",0.0597 (active)
same,normalized growth,"S. cerevisiae deletion strains, locus YNL307C, strain MCK1, stronger effect = lower value",0.0706 (active)
same,normalized growth,"S. cerevisiae deletion strains, locus YNL322C, strain KRE1, stronger effect = lower value",0.0507 (active)
same,normalized growth,"S. cerevisiae deletion strains, locus YNR052C, strain pop2, stronger effect = lower value",0.0636 (active)
same,normalized growth,"S. cerevisiae deletion strains, locus YOL006C, strain TOP1, stronger effect = lower value",0.132 (active)
same,normalized growth,"S. cerevisiae deletion strains, locus YOL012C, strain htz1",0.225 (inactive)
same,normalized growth,"S. cerevisiae deletion strains, locus YOL147C, strain pex11, stronger effect = lower value",0.0576 (active)
same,normalized growth,"S. cerevisiae deletion strains, locus YOR061W, strain CKA2, stronger effect = lower value",0.0583 (active)
same,normalized growth,"S. cerevisiae deletion strains, locus YOR069W, strain VPS5, stronger effect = lower value",0.0477 (active)
same,normalized growth,"S. cerevisiae deletion strains, locus YOR136W, strain idh2, stronger effect = lower value",0.074 (active)
same,normalized growth,"S. cerevisiae deletion strains, locus YOR144C, strain elg1, stronger effect = lower value",0.0585 (active)
same,normalized growth,"S. cerevisiae deletion strains, locus YOR184W, strain ser1, stronger effect = lower value",0.075 (active)
same,normalized growth,"S. cerevisiae deletion strains, locus YOR316C, strain cot1, stronger effect = lower value",0.1 (active)
same,normalized growth,"S. cerevisiae deletion strains, locus YPL055C, strain LGE1, stronger effect = lower value",0.0726 (active)
same,normalized growth,"S. cerevisiae deletion strains, locus YPL241C, strain CIN2, stronger effect = lower value",0.0521 (active)
same,normalized growth,"S. cerevisiae deletion strains, locus YPR119W, strain clb2, stronger effect = lower value",0.0662 (active)
same,normalized growth,"S. cerevisiae deletion strains, locus YPR141C, strain kar3, stronger effect = lower value",0.0657 (active)
same,normalized growth,"S. cerevisiae deletion strains, locus YPR163C, strain tif3, stronger effect = lower value",0.0749 (active)
same,normalized growth,"S. cerevisiae deletion strains, locus YPR167C, strain met16, stronger effect = lower value",0.0645 (active)
same,normalized growth,"S. cerevisiae deletion strains, strain wtn01, stronger effect = lower value",0.061 (active)
same,normalized growth,"S. cerevisiae strains, strain wild type, stronger effect = lower value",0.0494 (active)

# — PubChem BioAssay AID1159580 (chemical genetic matrix, 2015)
